Measurements taken from PubChem BioAssay (NCI).
This is part of a sample that, as a whole, favours compounds with a hit. Of some 83,000 tested, about 20% had one in any assay.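 In brief: 96-well plates, 48 h treatment, single concentration, percent growth endpoint.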 A number with no mark means an inactive call. The source made the active and inactive calls. Rule for the calls: active = growth percent below 10; inactive = the rest.

How the values were obtained:
Assay in all cases: NCI-60 one-dose screen, 48 h (100 = growth as untreated, 0 = no growth, -100 = all killed)
Settings in all cases: 10 µM
NCI-H23 lung = tested on: NCI-H23 lung
NCI-H226 lung = tested on: NCI-H226 lung
NCI-H322M lung = tested on: NCI-H322M lung
HOP-62 NSCLC = tested on: HOP-62 NSCLC
NCI-H460 lung = tested on: NCI-H460 lung
HOP-92 NSCLC = tested on: HOP-92 NSCLC
NCI-H522 lung = tested on: NCI-H522 lung
A549/ATCC NSCLC = tested on: A549/ATCC NSCLC
786-0 renal = tested on: 786-0 renal
COLO 205 colon = tested on: COLO 205 colon

Row | Structure (SMILES) | growth (NCI-H23 lung) | growth (NCI-H226 lung) | growth (NCI-H322M lung) | growth (HOP-62 NSCLC) | growth (NCI-H460 lung) | growth (HOP-92 NSCLC) | growth (NCI-H522 lung) | growth (A549/ATCC NSCLC) | growth (786-0 renal) | growth (COLO 205 colon)
1 | CCCCCCCCCCCCCCCCn1cc[n+](C)c1 | -51.9% (active) | -60.5% (active) | 8.28% (active) | -82.7% (active) | -87.9% (active) | -80.2% (active) | -87.4% (active) | -50.9% (active) | -90.4% (active) | -46% (active)
2 | CC(=O)OC1Oc2ccccc2-c2oc(=O)c(-c3ccc(F)cc3)cc21 (stereo not given) | 92.5% | 91.9% | 107% | 101% | 94.4% | 112% | 42.5% | 57.8% | 95.4% | 108%
3 | O=c1cc(CSc2nnc(-c3ccccc3)n2-c2ccc(F)cc2)c2ccc3ccccc3c2o1 | 83.6% | 81.4% | 91.8% | 92.8% | 100% | 83.5% | 74.1% | 99.2% | 102% | 91.3%
4 | O=c1ccc2nc(-c3ccccc3)nn(-c3ccccc3)c-2c1 | 54.4% | 68.1% | 88.2% | 69.5% | 81.4% | -33% (active) | -90.5% (active) | 73.7% | 48.6% | -78.8% (active)
5 | Cc1ccc(C(=O)O)c(N)c1C | 94.4% | 98.6% | 96.1% | 90.2% | 108% | 98.8% | 87.3% | 111% | 103% | 117%
6 | O=CNc1c(Cl)cc2c(c1Cl)Cc1cc([N+](=O)[O-])ccc1-2 | 58.3% | 90.1% | 78% | 67.6% | 31.4% | 60.6% | 44.7% | 38.4% | 109% | 34.4%
7 | COc1ccc(-c2nnc(COc3ccc(NC(=O)Nc4cccc(C(F)(F)F)c4)cc3F)o2)cc1 | 56.6% | 87.9% | 43.4% | 67.4% | 39.3% | 25.5% | -21.2% (active) | 57.8% | 78.9% | 88.1%
8 | CC(=O)OCC(COC(C)=O)(COC(C)=O)COC(C)=O | 102% | 93.5% | 99.5% | 102% | 104% | 105% | 99.4% | 111% | 112% | 109%
9 | CCc1ccc(Nc2cc(C)nc3nc(C)nn23)cc1 | 3.75% (active) | 62.1% | 61.7% | 26.8% | -43.3% (active) | -3% (active) | -14.6% (active) | -17.6% (active) | 34.8% | -96.4% (active)
10 | Cc1c(C(=O)N[C@H](CO)Cc2ccccc2)[nH]c2ccc(Cl)cc2c1=O | 101% | 120% | 108% | 100% | 106% | 94.7% | 83.8% | 87.1% | 96.4% | 104%
11 | COc1cccc(-c2nnc(COc3ccc(-c4nc5ccc(C)cc5[nH]4)cc3OC)o2)c1 | 88% | 84.6% | 98% | 101% | 36.7% | 74% | 91.2% | 61.8% | 81.5% | 72.6%
12 | Brc1ccc(-c2cn3ccnc3c(-c3ccc(Br)cc3)n2)cc1 | 59.8% | 70.6% | 86.7% | 33.2% | 16.8% | 55.8% | -14.9% (active) | 31.9% | 57.8% | 7.83% (active)
13 | COc1c(C)c(C)c(OC)c2c1[nH]c(=O)c1c3cccnc3cn21 | 103% | 99% | 153% | 92.6% | 104% | 102% | 98.4% | 114% | 114% | 118%
14 | COc1ccc(Cn2cc3c(c2-c2cc(OC)c(OC)c(OC)c2)CCc2cnoc2-3)cc1N | 15.8% | 12.7% | 14.9% | 47.4% | -9.29% (active) | 80.8% | 32.3% | 28.5% | 15.8% | -29.1% (active)
15 | CCOCC[P+](c1ccccc1)(c1ccccc1)c1ccccc1 | 36% | 80% | 82% | 50.3% | 58.7% | -6.22% (active) | 26.2% | 45.3% | 72.5% | 44.5%
16 | O=C(CCl)N1c2ccccc2Sc2ccc3ccccc3c21 | -76.5% (active) | 34.4% | 65.9% | -77.8% (active) | -35.4% (active) | -78.3% (active) | -81.1% (active) | 38% | -62.8% (active) | -76.3% (active)
17 | COc1ccc(-c2nc(NC(=O)CS(=O)(=O)c3ccc(F)cc3)sc2C)cc1 | 37% | 93.9% | 69.5% | 65.3% | 59.2% | 37% | 49% | 54.2% | 60.9% | 88.8%
18 | COc1ccc(-c2csc(-c3cc(Cl)cc(Cl)c3Cl)n2)cc1 | 91.4% | 88.9% | 98.6% | 91.1% | 97.9% | 85.8% | 81.8% | 54.5% | 111% | 91.6%
19 | O=C(O)CCCCSCCCCC(=O)O | 103% | 93.4% | 109% | 95.8% | 113% | 96.8% | 83.3% | 90.9% | 101% | 113%
20 | COc1cc(C2c3cc4c(cc3C(O)C(CO)C2CO)OCO4)cc(OC)c1OC (stereo not given) | 43.2% | 40.4% | -0.279% (active) | 40.7% | 4.74% (active) | 65.4% | 3.32% (active) | 47.4% | 39.1% | -3.75% (active)
21 | O=C1/C(=C/c2cccs2)CCC/C1=C\c1cccs1 | 81.5% | 80.9% | 85.3% | 96.7% | 92.1% | 66% | 76.7% | 88.4% | 108% | 117%
22 | COc1ccc(-c2[nH]ncc2/C=C/c2cc(C(F)(F)F)[nH]c(=O)n2)cc1 | 99.4% | 96.9% | 98.1% | 96% | 110% | 59.3% | 75.7% | 104% | 89.8% | 113%
23 | COc1ccc(-c2nc(-c3nc4ccc(C)cc4[nH]3)c3ccccn23)cc1 | 69.3% | 57.9% | 50.3% | 52% | 52.1% | -2.51% (active) | 38.8% | 24.2% | 78.3% | 61.1%
24 | CC(=O)Nc1nc(C)c(C(=O)NNC=O)s1 | 97.4% | 92.7% | 155% | 111% | 105% | 67.2% | 99.5% | 107% | 118% | 128%
25 | CS(=O)(=O)Nc1ccc(OCc2nnc(-c3ccc(Cl)cc3)o2)c(F)c1 | 93.6% | 86.2% | 109% | 87.2% | 98.9% | 88.3% | 94.8% | 90.2% | 89.4% | 110%
26 | COc1cc(N=C2C(=O)N(Cc3ccccc3)c3ccccc32)cc(OC)c1OC | 89.9% | 88.3% | 108% | 101% | 103% | 35.6% | 75% | 103% | 103% | 114%
27 | O=C(Nc1cccc(Cl)c1)OCC(COC(=O)Nc1cccc(Cl)c1)(COC(=O)Nc1cccc(Cl)c1)[N+](=O)[O-] | 22.9% | 66.4% | 45.8% | 41.8% | 17.9% | 18.6% | 27.4% | 26.2% | 32.8% | 35.5%
28 | Nc1ccn([C@@H]2O[C@H](COP(=O)(O)O[C@@H]3C[C@H](n4cc(F)c(=O)[nH]c4=O)O[C@@H]3COP(=O)(O)O[C@@H]3C[C@H](n4cc(F)c(=O)[nH]c4=O)O[C@@H]3COP(=O)(O)O[C@@H]3C[C@H](n4cc(F)c(=O)[nH]c4=O)O[C@@H]3COP(=O)(O)O[C@@H]3C[C@H](n4cc(F)c(=O)[nH]c4=O)O[C@@H]3COP(=O)(O)O[C@@H]3C[C@H](n4cc(F)c(=O)[nH]c4=O)O[C@@H]3COP(=O)(O)O[C@@H]3C[C@H](n4cc(F)c(=O)[nH]c4=O)O[C@@H]3COP(=O)(O)O[C@@H]3C[C@H](n4cc(F)c(=O)[nH]c4=O)O[C@@H]3COP(=O)(O)O[C@@H]3C[C@H](n4cc(F)c(=O)[nH]c4=O)O[C@@H]3COP(=O)(O)O[C@@H]3C[C@H](n4cc(F)c(=O)[nH]c4=O)O[C@@H]3COP(=O)(O)O[C@@H]3C[C@H](n4cc(F)c(=O)[nH]c4=O)O[C@@H]3COP(=O)(O)OCCOCCOCCOCCOCCOCCO)[C@H](O)C2O)c(=O)n1 (stereo not given in full) | 33.2% | 72.7% | 83.5% | 30% | 6.31% (active) | 71% | 45% | 11.7% | 28.2% | 36.9%
